Molecules are shown by their SMILES. “And” between values parts separate entries of the source, which are not always exact repeats. Equal entries are not always repeated. A number with no mark means an inactive call. Records with an inconclusive call do not appear. The source made the active and inactive calls. Unless noted, calls come from the whole dose curve; as a rule, active = well fitted curve in the direction sought with a large enough effect in the repeat runs; inconclusive = weak or mixed curves; inactive = no such curve, though single readings can be large; an effect the other way counts as inactive or inconclusive.

The source of these data is PubChem BioAssay (Tox21).

Assay [1] can be described thus: qHTS assay to identify small molecule agonists of the constitutive androstane receptor (CAR) signaling pathway - cell viability counter screen (AID 1224836). Note: nearly all actives have a fitted effect of over 45% in size. Note: potency is the fitted concentration of half-maximal effect. Summed up:
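Using CellTiter-Fluor, viability of HepG2 cells harbouring hCAR and CYP2B6-2.2kb was measured following 23 h incubation with a 15-concentration compound series plus PK11195 (0.75 uM final).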

The nature of assay [2]: qHTS assay to identify small molecule antagonists of the constitutive androstane receptor (CAR) signaling pathway - cell viability counter screen (AID 1224837). Note: nearly all actives have a fitted effect of over 45% in size. Note: potency is the fitted concentration of half-maximal effect. The method in brief:
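Multiplexed cytotoxicity read-out for the CAR antagonist screen: double-stable HepG2-CYP2B6-hCAR cells co-treated with 50 nM CITCO (final) and compound over 15 concentrations, incubated 23 hr, then assessed by CellTiter-Fluor fluorescence.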
A general note: In qHTS, concentration-response curves come from the screen itself.

Assay [3] concerns the target Nuclear receptor subfamily 1 group I member 3 (Homo sapiens) (UniProt Q14994). Description: qHTS assay to identify small molecule antagonists of the constitutive androstane receptor (CAR) signaling pathway (AID 1224838). Note: nearly all actives have a fitted effect of over 40% in size. Note: potency is the fitted concentration of half-maximal effect. The method in brief:
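Compounds were titrated across 15 concentrations onto HepG2 cells double-stably expressing hCAR and a CYP2B6-2.2kb reporter, together with 50 nM CITCO (final). After 24 h at 37 C, luciferase activity was measured by luminescence.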

Assay [4] has the same target. Description: qHTS assay to identify small molecule agonists of the constitutive androstane receptor (CAR) signaling pathway (AID 1224839).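 For activation: HepG2 cells stably carrying human CAR and a CYP2B6 luciferase reporter.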 Note: nearly all actives have a fitted effect of over 15% in size. Note: potency is the fitted concentration of half-maximal effect. Summed up: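 Double-stable HepG2 cells (hCAR, CYP2B6-2.2kb) seeded 4 h before compound addition. Exposure 24 h with 0.75 uM PK11195 final. Luciferase detected by ONE-Glo.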
Assay [5] is described as follows: qHTS assay to identify small molecule antagonists of the estrogen related receptor signaling pathway with the pleiotropic PPARgamma coactivator (PGC) from Tox21 10K library - cell viability counter screen (AID 1224840; active = well fitted cell-killing curve with a large enough effect in the repeat runs, not every such curve was filed as active; note: nearly all actives have a fitted effect of over 40% in size; note: potency is the fitted concentration of half-maximal effect). The method in brief: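 Step one, plate 2,000 PGC/ERR cells per well; step two, incubate 6 h at 37 C/5% CO2; step three, pin-transfer compounds; step four, incubate 17.5 h; step five, add CellTiter-Fluor and read fluorescence after 30 min.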

Assay [6] can be described thus: qHTS assay to identify small molecule antagonists of the estrogen related receptor signaling pathway with the pleiotropic PPARgamma coactivator (PGC) from Tox21 10K library (AID 1224841; call rule not given here; note: actives are mostly falling curves and most rising ones were filed inactive; nearly all actives have a fitted effect of over 50% in size; note: potency is the fitted concentration of half-maximal effect). The method in brief:
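Antagonism in this quantitative HTS is taken from loss of luciferase signal in PGC/ERR cells. Cells (2,000/well) are treated with compounds in DMSO after a 6 h settling period and read by One-Glo luminescence after 18 h.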

Assay [7] can be described thus: qHTS assay to identify small molecule agonists of the estrogen related receptor signaling pathway with the pleiotropic PPARgamma coactivator (PGC) from Tox21 10K library (AID 1224842). Note: nearly all actives have a fitted effect of over 15% in size. Note: potency is the fitted concentration of half-maximal effect. Summed up: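 Luminescence from One-Glo (30 min, room temperature) measured after PGC/ERR cells had 18 h at 37 C with pinned compound (23 nL in DMSO). Cells had been seeded at 2,000 per well and pre-incubated 6 h.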

Assay [8] can be described thus: qHTS assay to identify small molecule agonists of the hypoxia (HIF-1) signaling pathway - cell viability counter screen (AID 1224844; calls by dose curve; note: nearly all actives have a fitted effect of over 50% in size; note: potency is the fitted concentration of half-maximal effect). Summed up: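 Tox21 10K compounds were added to HRE-bla ME-180 cells (0.5% dialyzed FBS) and incubated 17 hrs at 37C; ATP-based CellTiter-Glo luminescence then reported cell viability in the same wells.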
Assay [9] is described as follows: qHTS assay to identify small molecule agonists of H2AX (AID 1224845; active = well fitted activation curve with a large enough effect in the signal ratio in the repeat runs, not every such curve was filed as active; the % refers to the signal ratio; note: potency is the fitted concentration of half-maximal effect). The method in brief: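 Phospho-H2AX Ser139 measured by HTRF (ex 320 nm; em 665 and 620 nm) after 24 hr antibody incubation. Compounds, 15 concentrations, 0.76% DMSO, were applied to CHO-K1 cells for 3hr at 37C before lysis.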
The nature of assay [10]: qHTS assay to identify small molecule agonists of the hypoxia (HIF-1) signaling pathway (AID 1224846; active = well fitted activation curve with a large enough effect in the signal ratio in the repeat runs, not every such curve was filed as active; the % refers to the signal ratio). Summed up:
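Steps: seed ME-180 HRE-bla cells (2,000/well, 0.5% dialyzed FBS); incubate 5 hrs at 37C; pin-transfer compounds or DMSO; incubate 17 hrs; add LiveBLAzer B/G substrate CCF4-AM; measure reporter activation by FRET.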

Assay [11] can be described thus: qHTS assay to identify small molecule agonists of H2AX - cell viability counter screen (AID 1224847; calls by dose curve; note: nearly all actives have a fitted effect of over 30% in size; note: potency is the fitted concentration of half-maximal effect). The method in brief: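 Quantitative HTS viability measurement: CHO-K1 wild-type cells in serum (10% FBS) medium, short 3 hr drug exposure at 37C with 0.76% DMSO, CellTiter-Glo luminescent detection.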
The nature of assay [12]: qHTS assay to identify small molecule antagonists of the estrogen related receptor (ERR) signaling pathway from Tox21 library (AID 1224848). Note: nearly all actives have a fitted effect of over 50% in size. Note: potency is the fitted concentration of half-maximal effect. Summed up: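 Reading was by luminescence 30 min after ONE-Glo addition. Before that, ERR cells at 2,000 per well had rested 6 h at 37 C/5% CO2 and then received pin-tooled compounds in DMSO for 18 h at 37 C.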
A short description of assay [13]: qHTS assay to identify small molecule agonists of the estrogen related receptor (ERR) signaling pathway from Tox21 library (AID 1224849; calls by dose curve; note: nearly all actives have a fitted effect of over 15% in size). The note with it: ERR reporter cell line, ONE-Glo luciferase, 18 h; at 92.4 µM (top of the series) unless noted. Summed up: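 Agonist signal is luciferase luminescence from an ERR reporter cell line treated 18 h at 37 C with DMSO-dissolved compounds, read 30 min after ONE-Glo addition at room temperature.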

The nature of assay [14]: qHTS RealTime-Glo MT Cell Viability Assay in HepG2 cells - 24 hour (AID 1224867). Note: nearly all actives have a fitted effect of over 50% in size. Note: potency is the fitted concentration of half-maximal effect. The method in brief: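 Luminescence read-out: viable HepG2 cells reduce a prosubstrate to a NanoLuc substrate, giving a signal proportional to live cell number. Reads taken at 0, 8, 16, 24, 32 and 40 h of compound exposure at 37 C.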
Assay [15] is described as follows: qHTS RealTime-Glo MT Cell Viability Assay in HEK293 cells - 32 hour (AID 1224868). Note: nearly all actives have a fitted effect of over 50% in size. Note: potency is the fitted concentration of half-maximal effect. Summed up: (§1)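 Nonlytic real-time viability readout: viable cells convert prosubstrate to NanoLuc substrate, giving luminescence proportional to live cell number. HEK293, 600 cells/well, compound added after 5 h, continuous culture at 37 C.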
The nature of assay [16]: A CellTox Green Cytotoxicity Assay to monitor cytotoxicity in HEK293 cells - 0 hour (AID 1224869). Note: nearly all actives have a fitted effect of over 50% in size. The method in brief:
(§2)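 Cytotoxicity was tracked continuously in HEK293 cells by a DNA-binding dye excluded from viable cells. Compounds were transferred in DMSO 5 h after seeding; fluorescence was recorded at intervals up to 40 h.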

A short description of assay [17]: qHTS RealTime-Glo MT Cell Viability Assay in HepG2 cells - 40 hour (AID 1224870). Note: nearly all actives have a fitted effect of over 50% in size. Note: potency is the fitted concentration of half-maximal effect. Summed up: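 Real-time viability: cells seeded at 600 per well together with NanoLuc and cell-permeant prosubstrate, compounds added after 5 h incubation. Luminescence tracked at 0, 8, 16, 24, 32 and 40 h of exposure.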
The nature of assay [18]: A CellTox Green Cytotoxicity Assay to monitor cytotoxicity in HEK293 cells - 40 hour (AID 1224871). Note: nearly all actives have a fitted effect of over 45% in size. Note: potency is the fitted concentration of half-maximal effect. The method in brief: as §2
Assay [19] is described as follows: qHTS RealTime-Glo MT Cell Viability Assay in HEK293 cells - 16 hour (AID 1224872). Note: nearly all actives have a fitted effect of over 50% in size. Note: potency is the fitted concentration of half-maximal effect. Summed up: as §1
The target in assay [20] is Thyrotropin receptor (Homo sapiens) (UniProt P16473). Description: qHTS assay to identify small molecule agonists of the thyroid stimulating hormone receptor (TSHR) signaling pathway (AID 1224843; calls by dose curve; note: nearly all actives have a fitted effect of over 45% in size). Summed up: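 HEK293 cells stably bearing the thyrotropin receptor were plated at 800 cells/well and challenged with compound (30 min, RT). Accumulated cAMP was quantified via cAMP-d2 competing for cryptate-tagged antibody.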
% is set by controls: 0 for no effect and ±100 for the full control effect.

Sequence of Thyrotropin receptor (Homo sapiens) (P16473 whole entry, looked up): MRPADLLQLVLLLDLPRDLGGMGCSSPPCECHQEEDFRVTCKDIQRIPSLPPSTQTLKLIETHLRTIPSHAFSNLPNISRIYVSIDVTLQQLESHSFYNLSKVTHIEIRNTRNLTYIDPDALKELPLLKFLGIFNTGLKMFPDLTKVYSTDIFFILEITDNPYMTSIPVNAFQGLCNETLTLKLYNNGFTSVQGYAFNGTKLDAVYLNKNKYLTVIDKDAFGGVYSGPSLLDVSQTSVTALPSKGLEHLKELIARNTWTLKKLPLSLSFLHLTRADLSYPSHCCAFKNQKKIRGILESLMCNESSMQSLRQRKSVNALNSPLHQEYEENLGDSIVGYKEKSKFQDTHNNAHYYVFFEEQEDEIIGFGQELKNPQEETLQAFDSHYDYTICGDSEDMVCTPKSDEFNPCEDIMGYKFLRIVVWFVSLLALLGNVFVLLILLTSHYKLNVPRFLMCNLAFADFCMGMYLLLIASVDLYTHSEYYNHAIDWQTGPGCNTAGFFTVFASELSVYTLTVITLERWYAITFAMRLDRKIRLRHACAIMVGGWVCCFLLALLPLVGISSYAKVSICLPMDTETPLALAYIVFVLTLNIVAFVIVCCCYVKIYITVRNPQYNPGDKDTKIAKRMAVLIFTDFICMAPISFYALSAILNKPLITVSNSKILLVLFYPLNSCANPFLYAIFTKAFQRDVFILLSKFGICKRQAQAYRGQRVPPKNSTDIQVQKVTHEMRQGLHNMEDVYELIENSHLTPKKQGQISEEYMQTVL
Sequence of Nuclear receptor subfamily 1 group I member 3 (Homo sapiens) (Q14994 whole entry, looked up): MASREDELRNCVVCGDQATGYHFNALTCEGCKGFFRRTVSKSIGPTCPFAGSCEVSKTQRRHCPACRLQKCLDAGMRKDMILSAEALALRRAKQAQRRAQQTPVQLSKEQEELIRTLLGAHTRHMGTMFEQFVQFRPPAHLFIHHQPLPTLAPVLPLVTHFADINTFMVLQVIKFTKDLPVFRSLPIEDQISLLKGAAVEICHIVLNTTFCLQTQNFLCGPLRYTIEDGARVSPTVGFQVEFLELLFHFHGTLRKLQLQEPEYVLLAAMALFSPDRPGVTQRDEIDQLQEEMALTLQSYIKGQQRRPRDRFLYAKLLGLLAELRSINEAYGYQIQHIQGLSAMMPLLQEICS

As for `COc1cc(/C=C/C(=O)O[C@H]2CC[C@]34C[C@]35CC[C@]3(C)[C@@H]([C@H](C)CCC=C(C)C)CC[C@@]3(C)[C@@H]5CC[C@H]4C2(C)C)ccc1O`, the Potency result in [1], in [2], in [3], in assay [4], in assay [5] and in [6] was “inactive” each time. Also, the Potency entry in assay [7], in assay [8], in [9], in [10], in assay [11] and in assay [12] was “inactive” in each case. In addition, the Potency entry in assay [14], in assay [15], in assay [16], in assay [17], in assay [18] and in assay [19] was “inactive” in each case. In assay [13], the activity change, positive = activation is -5.43% [at 42.5 µM].

For `O=C(c1ccc(F)cc1)C1CCN(CCn2c(=O)[nH]c3ccccc3c2=O)CC1`, the Potency result in [1], in assay [2], in [3], in assay [4], in [5] and in [6] was “inactive” throughout. The Potency entry in assay [7], in [11], in [14], in assay [16], in assay [17] and in assay [18] was “inactive” each time. In addition, the activity change, positive = activation in assay [13] is -25.2% [at 42.5 µM]. The Potency was 9.52 µM (active) in assay [15] and 8.49 µM (active) in assay [19].

Consider `N#CSc1ccc(N)c([N+](=O)[O-])c1`, for which the Potency in [1] was 48.9 µM (active); in assay [2], 43.5 µM (active); in assay [3], 48.9 µM (active); in assay [5], 54.8 µM (active); in assay [6] it was 30.8 µM (active); in assay [12] it was 43.5 µM (active). The Potency was 49.3 µM (active) in [15] and 43.9 µM (active) in assay [19]. The Potency result in assay [4], in [7], in [9], in [11], in assay [16] and in assay [17] was “inactive” throughout. Also, in assay [13], the activity change, positive = activation is -63.3%.

Regarding `Clc1ccc2nsnc2c1NC1=NCCN1`, the Potency entry in assay [1], in assay [2], in assay [3], in assay [4], in assay [5] and in [6] was “inactive” each time. Further, the Potency entry in [7], in assay [8], in [9], in assay [10], in [11] and in assay [12] was “inactive” throughout. Further, the Potency entry in assay [14], in [16], in assay [18] and in [19] was “inactive” in each case. Besides, the activity change, positive = activation in assay [13] was -5.33% [at 42.5 µM].

On to `CCCCCCOC(=O)c1ccc(O)cc1`, for which the Potency result in assay [1], in assay [2], in [3], in assay [5], in assay [6] and in assay [20] was “inactive” in each case. Besides, the Potency entry in [8], in [9], in [12], in assay [14], in assay [16] and in [17] was “inactive” throughout. In addition, the Potency in assay [4] is 27.3 µM (active) and 54.5 µM (active); in assay [7], 30.7 µM (active) and 9.69 µM (active); in [11] it was 89.9 µM (active) and 101 µM (active); in assay [15], 43.7 µM (active) and 21.9 µM (active); in assay [19] it was 43.7 µM (active) and 21.9 µM (active). In addition, the activity change, positive = activation in [13] was 67.7% (active) and 70.3% (active).

Regarding `C[n+]1cc2c3c(ccc2c2ccc4cc5c(cc4c21)OCO5)OCO3`, the Potency in assay [1] was 2.91 µM (active); in assay [2], 2.59 µM (active); in [3], 2.91 µM (active); in [5] it was 3.26 µM (active); in assay [6] it was 7.3 µM (active); in [8] it was 2.61 µM (active). For the same compound, the Potency in assay [9] is 0.956 µM (active); in [11], 852 nM (active); in assay [12] it was 2.91 µM (active); in assay [14], 0.827 µM (active); in assay [17], 1.04 µM (active); in [18], 0.465 µM (active). Besides, in [19], the Potency is 0.585 µM (active). For the same compound, the activation in [4] was -21.2% [at 19 µM]; in [7] it was -34.9% [at 19 µM]; in assay [20], -8.77% [at 19 µM]. For the same compound, the activity change, positive = activation in [13] is -68.3% [at 19 µM]. For the same compound, the cytotoxicity in assay [16] was -9.5% [at 15.8 µM].
